Molecules are shown by their SMILES.

The source of these data is ChEMBL document CHEMBL5308504, “Tm Shift (DSF) assay results for EUbOPEN Chemogenomics Library” (2023).

Test [1] has as its target Bromodomain-containing protein 4 (Homo sapiens) (UniProt O60885). The note with it: Compound concentration 20.0 uM, Protein concentration 2.0 uM, Result type QC Liability.
The target in test [2] is T1, Transcription intermediary factor 1-alpha (Homo sapiens) (UniProt O15164).
T1 sequence (whole entry): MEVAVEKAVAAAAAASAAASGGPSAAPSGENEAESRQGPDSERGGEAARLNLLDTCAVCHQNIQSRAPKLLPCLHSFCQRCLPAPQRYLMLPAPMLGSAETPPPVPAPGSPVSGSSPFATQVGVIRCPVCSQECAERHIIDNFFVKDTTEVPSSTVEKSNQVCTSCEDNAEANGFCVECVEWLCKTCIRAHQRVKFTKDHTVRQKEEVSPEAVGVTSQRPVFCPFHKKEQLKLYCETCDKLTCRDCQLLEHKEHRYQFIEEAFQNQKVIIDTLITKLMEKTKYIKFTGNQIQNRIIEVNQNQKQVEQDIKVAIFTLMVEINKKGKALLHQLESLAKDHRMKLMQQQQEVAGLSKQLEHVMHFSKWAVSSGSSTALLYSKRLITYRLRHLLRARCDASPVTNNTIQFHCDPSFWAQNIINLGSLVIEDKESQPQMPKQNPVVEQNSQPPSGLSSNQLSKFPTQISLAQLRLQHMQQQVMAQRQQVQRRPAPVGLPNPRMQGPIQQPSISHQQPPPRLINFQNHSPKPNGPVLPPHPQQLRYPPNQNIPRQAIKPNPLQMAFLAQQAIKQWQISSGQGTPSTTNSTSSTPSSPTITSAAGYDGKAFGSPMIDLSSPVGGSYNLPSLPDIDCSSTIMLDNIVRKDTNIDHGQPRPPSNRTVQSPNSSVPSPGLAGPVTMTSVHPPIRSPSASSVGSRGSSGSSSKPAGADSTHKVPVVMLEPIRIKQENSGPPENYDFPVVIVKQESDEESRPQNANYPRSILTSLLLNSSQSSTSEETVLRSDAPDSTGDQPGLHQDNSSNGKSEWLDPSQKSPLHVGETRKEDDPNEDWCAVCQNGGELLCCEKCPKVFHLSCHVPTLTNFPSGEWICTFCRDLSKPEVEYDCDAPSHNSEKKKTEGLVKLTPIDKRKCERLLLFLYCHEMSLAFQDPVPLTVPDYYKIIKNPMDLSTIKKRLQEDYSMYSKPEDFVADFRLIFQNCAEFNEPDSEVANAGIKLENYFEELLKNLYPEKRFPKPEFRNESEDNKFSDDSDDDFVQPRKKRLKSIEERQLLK
As to conditions: Compound concentration 20.0 uM, Protein concentration 2.0 uM, Result type QC Liability.

For `CN1C(=O)c2c(nn(Cc3ccc(-c4cccc(F)n4)cc3)c2Nc2ccccc2)N2C1=N[C@@H]1CCC[C@@H]12`, the ΔTm in test [1] is 1.34 °C; in test [2], 0.8 °C.

On to `COc1cc(-c2cn[nH]c2)ccc1C(=O)Nc1ccc2c(c1)CCNCC2`, for which the values for the ΔTm in test [1] and in test [2] were -1.67 °C and -2.57 °C, respectively.

With `CN(C(=O)c1cnn2cccnc12)c1cc2c(cc1N1CCOCC1)C(=O)N(C[C@@H](F)C(C)(C)O)C2`, the ΔTm in test [1] is 0.93 °C; in test [2] it was -2.51 °C.

For the molecule `CC(=O)c1c(C)c2cnc(Nc3ccc(N4CCN(CCCCNC(=O)COc5cccc6c5C(=O)N(C5CCC(=O)NC5=O)C6=O)CC4)cn3)nc2n(C2CCCC2)c1=O` (stereo not given), the ΔTm in test [1] was -0.38 °C; in test [2], -3.15 °C.

Turning to `CC(C)N(C(=O)C1CCOCC1)c1cc(F)c(Oc2ncc(Cn3nccn3)cc2C(F)(F)F)cc1C(=O)O`, the ΔTm in test [1] was -3.14 °C; in test [2], 0.13 °C.

As for `CCN1C(=O)/C(=C(\NC2CCN(C)CC2)c2ccc3c(c2)OCO3)c2cc(C(C)=O)ccc21`, the ΔTm in test [1] is -12 °C; in test [2], 0.3 °C.

`CN1CCN(C(=O)c2ccc3cc2OCCOCCNc2ccn4ncc-3c4n2)CC1`: the ΔTm was 0.71 °C in test [1] and -0.01 °C in test [2].

For the molecule `CN(C)C/C=C/C(=O)Nc1cc2c(Nc3ccc(F)c(Cl)c3)ncnc2cc1OC[C@@H]1CCCO1`, the ΔTm in test [1] was -0.58 °C; in test [2], -0.17 °C.

As for `C[C@@H](COCCC(=O)N1CCN(c2ncc(C(F)(F)F)cn2)CC1)Nc1cn[nH]c(=O)c1C(F)(F)F`, the values for the ΔTm in test [1] and in test [2] were -1.99 °C and -0.95 °C, respectively.

With `O=C(N[C@H](Cc1ccccc1)C(=O)O)c1cccc(OCc2cccnc2)c1`, the results for the ΔTm in test [1] and in test [2] were -1.53 °C and -0.73 °C, respectively.

On to `CC(C)(C)OC(=O)CN(Cc1ccc(Cl)cc1)Cc1ccc([N+](=O)[O-])s1`, for which the ΔTm in test [1] was -2.44 °C; in test [2], -2.89 °C.

With `CCCCc1oc2ccccc2c1C(=O)c1cc(I)c(OCCN(CC)CC)c(I)c1`, the ΔTm in test [1] is -4.02 °C; in test [2] it was -4.38 °C.

`CC(C)(C#Cc1ccc(NC(=O)COc2ccccc2C(=O)c2ccccc2)c(Cl)c1)C(=O)O`: the ΔTm was determined as 0.63 °C in test [1] and 0.79 °C in test [2].

Turning to `CCC(C(=O)Nc1ccc(-c2cc3ccccc3s2)c(C(N)=O)c1)c1nccs1` (stereo not given), the figures for the ΔTm in test [1] and in test [2] were -0.87 °C and 0.44 °C, respectively.

As to `COc1ccc(-c2c(-c3ccccc3)oc3ncnc(O[C@H](C)CCCCC(=O)O)c23)cc1`, the thermal shift (ΔTm) in test [1] was -0.98 °C; in test [2] it was -1.53 °C.

In the case of `COC(=O)Nc1nc2c(s1)-c1c(c(-c3cccnc3)nn1-c1ccc(C3(N(C)C)CC3)cc1)CC2`, the ΔTm in test [1] was -1.63 °C; in test [2] it was -3.18 °C.

For the molecule `CCc1cnn2c(NCc3ccc[n+]([O-])c3)cc(N3CCCCC3CCO)nc12` (stereo not given), the results for the ΔTm in test [1] and in test [2] were -0.63 °C and -2.72 °C, respectively.

Take `COc1nc2ccc([C@@](O)(c3ccccc3)C3CCN(C(C)=O)CC3)cc2c(Cl)c1Cc1ccc(-n2cccn2)cc1`: the ΔTm was -3.41 °C in test [1] and -0.87 °C in test [2].

As for `COc1cc(Cl)c(C(=O)N[C@@H](CN[C@H]2CC[C@@H](N)CC2)Cc2ccc(C#N)cc2)cc1-c1ccc(CN[C@H](C)c2ccc(C)cc2)o1`, the thermal shift (ΔTm) is -1.12 °C in test [1] and -2.42 °C in test [2].

Regarding `CCN1CCN(Cc2ccc(C(=O)Nc3ccc(C)c(Oc4ccc5c(c4)CC(=O)N5)c3)cc2C(F)(F)F)CC1`, the ΔTm in test [1] is -2.44 °C; in test [2] it was -3.11 °C.

Consider `C[C@]12CC[C@@H]3c4ccc(O)cc4CC[C@H]3[C@@H]1C[C@H]1OC(=O)C[C@]12O`, for which the ΔTm in test [1] is -11.6 °C; in test [2] it was 0.49 °C.

With `CCOc1ccc(S(=O)(=O)Nc2ccc(Cl)cc2C#Cc2cnc(C(=O)O)cc2OC)c2ncccc12`, the ΔTm in test [1] was -1.6 °C; in test [2] it was 0.27 °C.

Take `CCN(CC)C(=O)C1CN2CCc3cc(OC)c(OC)cc3C2CC1OC(C)=O` (stereo not given): the ΔTm in test [1] is -0.18 °C; in test [2], 0.29 °C.

Turning to `CC(=O)Nc1nc(CN2CCC[C@H](Cc3cc(C)nc(C)c3)C2)cs1`, the ΔTm was 0.35 °C in test [1] and -1.42 °C in test [2].

For `O=C(CCCCCCc1ccccc1)c1ncc(-c2ccccn2)o1`, the figures for the ΔTm in test [1] and in test [2] were -1.06 °C and -0.23 °C, respectively.

In the case of `COc1ccc(CC[C@@H](OC(=O)[C@@H]2CCCCN2C(=O)[C@H](c2cc(OC)c(OC)c(OC)c2)C2CCCCC2)c2cccc(OCCN3CCOCC3)c2)cc1OC`, the ΔTm in test [1] was -4.68 °C; in test [2], -1.51 °C.

Consider `Cc1nc2ccccc2c(-c2ccc3c4c(ccnc24)CCO3)c1[C@H](OC(C)(C)C)C(=O)O`, for which the ΔTm in test [1] was -1.5 °C; in test [2], 0.24 °C.

For the molecule `CCOC(=O)CS(=O)(=O)c1ccc([C@@H](CO)NC(=O)c2cc3c(Cl)c(Cl)c(C)cc3n2C)cc1`, the ΔTm is -3.35 °C in test [1] and -0.06 °C in test [2].

`CSc1ccc(C(=O)/C=C/c2cc(C)c(OC(C)(C)C(=O)O)c(C)c2)cc1`: the ΔTm in test [1] was -3.49 °C; in test [2], -3.46 °C.

Consider `Cc1ncsc1-c1ccc(CNC(=O)[C@@H]2C[C@@H](O)CN2C(=O)[C@@H](NC(=O)C2(F)CC2)C(C)(C)C)c(OCCOc2ccc(CN3CCN(c4cc(-c5ccccc5O)nnc4N)CC3)cc2)c1`, for which the values for the ΔTm in test [1] and in test [2] were 13.5 °C and 0 °C, respectively.

For the molecule `O=C1Nc2nc(-c3c(O)cccc3OCC3CC3)cc([C@@H]3CCCNC3)c2CO1`, the ΔTm in test [1] was -0.38 °C; in test [2], 0.45 °C.

For `COc1cc2ncnc(Nc3cccc(O)c3)c2cc1OC`, the ΔTm in test [1] is 0.18 °C; in test [2], -0.88 °C.

Take `O=C(NCCS(=O)(=O)c1ccc(C(F)(F)F)cn1)c1ccc(Cl)cc1`: the values for the ΔTm in test [1] and in test [2] were -3.11 °C and -2.42 °C, respectively.

Consider `CC(C)(C)c1cc(NC(=O)c2csc(Nc3ccccn3)n2)no1`, for which the figures for the ΔTm in test [1] and in test [2] were 1.16 °C and 1.12 °C, respectively.

Regarding `Cc1nccc(COC(=O)N2C[C@@H]3[C@@H](CNC(=O)c4ccc5[nH]nnc5c4)[C@@H]3C2)n1`, the ΔTm in test [1] was -4.78 °C; in test [2], 0.34 °C.
